The text below walks through data of patent US20120264815, “REVERSIBLE PLATELET INHIBITION” (DUKE UNIVERSITY, published 2012).

In this test the target is von Willebrand factor (VWF) (Homo sapiens, UniProt P04275 P04275:764-2813). Put plainly: filter; binding decreased. The settings on record: tags: Haematologic Technologies Inc. (factor VIII free); label: 5'-32P; ssRNA; 2'-F pyrimidines. As to the method: Dissociation constants (Kd) of each truncate were determined using double-filter nitrocellulose filter binding assays (Pergolizzi et al, Blood 108:862-869 (2006)). All binding studies were performed in binding buffer F (20 mM HEPES, pH 7.4, 150 mM NaCl, 2 mM CaCl₂, and 0.1% BSA) at 37° C. Human purified VWF (with factor VIII and factor VIII free) was purchased from Haematologic Technologies Inc. (Essex Junction, VT) and used in the double-filter nitrocellulose filter binding assay to determine the Kd of individual clones. Briefly, RNA was dephosphorylated using bacterial alkaline phosphatase (Gibco BRL, Gaithberg, Md.) and end-labeled at the 5′ end with T4 polynucleotide kinase (New England Biolabs, Beverly, Mass.) and [γ³²P] ATP (Amersham Pharmacia Biotech, Piscataway, N.J.). Direct binding was performed by incubating ³²P—RNA with VWF in physiological buffer+1 mg/ml BSA at 37° C. for 5 min. The fraction of the nucleic acid-protein complex which bound to the nitrocellulose membrane was quantified with a phosphoimager (Molecular Dynamics, Sunnyvale, Calif.).
Sequence “GGGAGGAACUGCCCUCAGCUACUUUCAUGUUGCUGACGCACAGACGACUCGCUG” had a binding signal of 45 % Bmax. Then “GGGAGGACGAUGCGGUGGACGAACUGCCCUCAGCUACUUUCAUGUUGCUGACGCACAGACGACUCGCUGAGG”, with 50 % Bmax; and “GGGAGGACGAUGCGGUGGACGAACUGCCCUCAGCUACUUUCAUGUUGCUGACGCACAGA”, with 22 % Bmax; and “GGGAGGACGAUGCGGUGGACGAACUGCCCUCAGCUACUUUCAUGUUGCUGACGCACAGACGACUCG”, with 28 % Bmax. In the case of “GGGAGGACGAACUGCCCUCAGCUACUUUCAUGUUGCUGACGCACAGACGACUCGCUG” it was 58 % Bmax; in that of “GGGAGGACGAUGCGGUGGACGAACUGCCCUCAGCUACUUUCAUGUUGCUGACGCACAGACAGC”, 36 % Bmax; in that of “GGGAGGACGAUGCGGUGGACGAACUGCCCUCAGCUACUUUCAUGUUGCUGACGCACAGACGACUCGCUG”, 50 % Bmax.
